The values below come from PubChem BioAssay.

Records with an inconclusive call do not appear. Active and inactive are the calls of the source.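 Rule for the calls, unless noted: active = viability at or below 10% of carrier control in both of two separate runs; inconclusive = viability at or below 10% in only one of the two runs; inactive = the rest.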

Experiment [1] is described as follows: reducers of endogenous Her2 protein level, primary screen, SKBR3 breast tumor cells, AlphaScreen, ATP viability (AID 461;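 active = Her2 level under about 52% in both replicate screens, with viability over 70% of control, limit read from the data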;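 for Her2 level: lower value means less Her2 protein in the cells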;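 for viability: percent of carrier control wells set as 100% viability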). The settings on record: 18-24 h, measured here: SKBR3 viability, ATP luminescence, at 10 µM.
Experiment [2] addresses Receptor tyrosine-protein kinase erbB-2 (Homo sapiens) (UniProt P04626). The experiment is described as above. As to conditions: 18-24 h, at 10 µM, stronger effect = lower value.
Experiment [3] is described as follows: SK-BR-3 cell growth inhibitors, pilot screen, 24 h, human (AID 572).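 Note: compound exposure lasted between 18 and 24 h rather than exactly 24 h; 100% = carrier-treated control wells.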 The settings on record: SK-BR-3 viability, CellTiter-Glo luminescence, at 10 µM, stronger effect = lower value.
Experiment [4] is described as follows: HUVEC growth inhibition – cell-based, human, primary screen (AID 575;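 active = viability at or below 30% in both replicate assays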;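 note: 100% = median of untreated cell wells with 0.1% DMSO on each plate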). The settings on record: HUVEC proliferation, CellTiter-Glo luminescence, 72 h; at 10 µM; stronger effect = lower value. (In general: In ATP-based viability assays light output follows the ATP content of the culture.)
The nature of experiment [5]: growth inhibitors of H69AR lung tumor, primary screen, human, duplicate replicates (AID 580;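 active = viability at or under a set limit in both replicates, limit being median viability minus 3 SD, cut at about 48% in these data, passing the limit was not always enough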;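 note: 100% = mean luminescence of untreated wells and 0% = no signal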). As to conditions: H69AR lung tumor cells viability, ATP luminescence, 72 h; at 10 µM; stronger effect = lower value.
The nature of experiment [6]: reversal of MRP1-mediated doxorubicin resistance, pilot screen, H69AR cells, doxorubicin co-treatment (AID 601;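 active = viability loss from added drug above about 55%, and viability with drug at most 40%, in both replicates, limit read from the data, passing the limit was not always enough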). The settings on record: CellTiter-Glo, 72 h, at 10 µM; for differential viability (reversal): stronger effect = higher value.
The nature of experiment [7]: 384-well plate pilot, post-Golgi transport modulator project, inhibition of yeast transport mutant growth (AID 636; in the data active = inhibition above about 31%). As to conditions: absorbance 615 nm, about 18 h, stronger effect = higher value.
Experiment [8] can be described thus: growth suppression of yeast trafficking mutant, preliminary HTS, modulators of trafficking downstream of Golgi apparatus project, 1536-format plate, OD 615 nm (AID 637; in the data active = inhibition above about 30%). The settings on record: yeast transport mutant growth, absorbance 615 nm, 18 h; stronger effect = higher value.
A short description of experiment [9]: OD615 S. cerevisiae growth inhibition, permissive medium, pilot counter-assay, permissive growth control for S. cerevisiae lifespan shortening project (AID 705;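 active = growth inhibition above 25% in both replicates, a cutoff set 3 SD above the mean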). As to conditions: OD615, 24 h, at 10 µM, stronger effect = higher value.
Experiment [10] is described as follows: Restrictive medium S. cerevisiae growth inhibition, OD615, pilot screen of yeast lifespan reduction project, restrictive growth control (AID 706;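 active = growth inhibition above a set limit, 3 SD over mean compound inhibition, in both replicates, cut at about 43% in these data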;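 note: modified DeaD lifespan yeast strain shifted to restrictive glucose medium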). The settings on record: OD615, 48 h, at 10 µM, stronger effect = higher value.
Experiment [11] can be described thus: viability gain of MRP-1-high H69AR cells under doxorubicin, pilot screen, MRP-1 activator project, CellTiter-Glo, duplicate (AID 807;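 active = viability increase at or above a cutoff of the median across tested compounds plus 3 SD, cut at about 8.5% in these data, passing the limit was not always enough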;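 note: compound pretreatment 18-22 h then 72 h combined with doxorubicin; 0% = doxorubicin alone and 100% = vehicle without doxorubicin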). The settings on record: H69AR viability with doxorubicin, CellTiter-Glo luminescence; at 10 µM; stronger effect = higher value.
Experiment [12] in a line: growth suppression of beta-catenin knockout HCT116, pilot screen, human colon tumor cells (AID 823;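 active = cell viability at or below a set limit in both duplicate runs, the limit being the all-compound median minus 4 SD, cut at about 23% in these data, passing the limit was not always enough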;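 note: 0% = wells killed by 20 µM Hyamine and 100% = untreated DMSO cell wells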). The settings on record: CellTiter-Glo, 60 h, at 10 µM, stronger effect = lower value.
Experiment [13] is described as follows: growth suppression of PTEN-deleted HCT116, pilot screen, cell-based, HCT116 clonal line, CellTiter-Glo (AID 824;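 active = viability at or below 27.92% in each of two runs, the all-compound median minus 4 SD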;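 note: 0% = 20 µM Hyamine control and 100% = vehicle cell control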). As to conditions: 60 h, at 10 µM, stronger effect = lower value.
Experiment [14] is described as follows: inhibitors of the yeast RAM network, pilot screen, dse1pr::URA3 reporter, 5-FOA selection (AID 869;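 active = inhibition over a set limit, the all-compound mean plus 3 SD, in both replicate runs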;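 note: 0% = DMSO wells with no growth and 100% = 10 µM 1-NA-PP1 with full growth; RAM network block rescues cells from 5-FOA so hits raise OD615 growth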). The settings on record: S. cerevisiae dse1pr::URA3 5-FOA growth, OD615, 2 d; at 10 µM; stronger effect = higher value; strain carries analog-sensitive mutant Cbk1 kinase.
Experiment [15] in a line: RAM signaling pathway blockade in yeast – S. cerevisiae, Pdr1DBD-CYC8 efflux-inhibited sensitized strain, primary screen (AID 1298;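 active = RAM network inhibition above 8.4% in each of two replicates, 3 SD over the compound average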;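 note: 0% = DMSO untreated cells without growth and 100% = 10 µM 1-NA-PP1 full growth; higher means more yeast growth rescued from 5-FOA killing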). As to conditions: S. cerevisiae cbk1-as DSE1-URA3 strain, 5-FOA growth OD615, 2 d; at 50 µM; stronger effect = higher value.
[16] abbreviates: H69AR cells + 2 uM doxorubicin, measured here: viability with 2 uM doxorubicin, stronger effect = lower value.
The mark [17] stands for this setting: H69AR cells, compound alone cytotoxicity.

Receptor tyrosine-protein kinase erbB-2 (Homo sapiens), sequence (P04626 whole entry, looked up): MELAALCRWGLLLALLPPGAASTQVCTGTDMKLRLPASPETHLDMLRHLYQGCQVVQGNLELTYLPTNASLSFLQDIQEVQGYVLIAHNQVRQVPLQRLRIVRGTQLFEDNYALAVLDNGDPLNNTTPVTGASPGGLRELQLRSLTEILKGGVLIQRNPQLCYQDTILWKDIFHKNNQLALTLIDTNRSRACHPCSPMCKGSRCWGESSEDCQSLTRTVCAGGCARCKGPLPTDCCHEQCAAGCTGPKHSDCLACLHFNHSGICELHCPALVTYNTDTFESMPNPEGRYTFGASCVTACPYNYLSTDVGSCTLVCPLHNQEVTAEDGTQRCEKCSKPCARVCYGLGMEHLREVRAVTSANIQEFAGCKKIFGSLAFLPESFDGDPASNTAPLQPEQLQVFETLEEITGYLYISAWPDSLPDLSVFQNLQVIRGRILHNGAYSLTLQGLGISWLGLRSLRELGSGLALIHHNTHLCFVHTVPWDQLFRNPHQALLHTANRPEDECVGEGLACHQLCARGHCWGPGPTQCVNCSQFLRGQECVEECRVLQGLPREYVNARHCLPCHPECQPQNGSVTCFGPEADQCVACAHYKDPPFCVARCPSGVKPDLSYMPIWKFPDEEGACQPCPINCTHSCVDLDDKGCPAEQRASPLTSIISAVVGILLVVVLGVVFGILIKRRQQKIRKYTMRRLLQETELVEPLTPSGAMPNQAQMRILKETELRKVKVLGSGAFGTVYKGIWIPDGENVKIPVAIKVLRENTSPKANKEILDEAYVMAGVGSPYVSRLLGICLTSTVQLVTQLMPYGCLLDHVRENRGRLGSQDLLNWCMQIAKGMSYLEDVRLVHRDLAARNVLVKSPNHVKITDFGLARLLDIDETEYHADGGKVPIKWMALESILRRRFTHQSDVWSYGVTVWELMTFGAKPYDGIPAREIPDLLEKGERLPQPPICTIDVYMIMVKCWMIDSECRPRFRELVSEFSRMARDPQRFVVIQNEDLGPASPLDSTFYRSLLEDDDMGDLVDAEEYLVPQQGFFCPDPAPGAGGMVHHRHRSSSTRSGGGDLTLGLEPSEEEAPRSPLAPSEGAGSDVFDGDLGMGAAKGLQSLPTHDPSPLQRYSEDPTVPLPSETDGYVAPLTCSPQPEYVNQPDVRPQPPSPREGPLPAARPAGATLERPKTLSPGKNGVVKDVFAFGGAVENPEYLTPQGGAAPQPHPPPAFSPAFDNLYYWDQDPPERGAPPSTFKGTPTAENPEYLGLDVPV

By viability is commonly meant a read-out of living cells in per cent, often relative to untreated cells. A word on the inhibition: it is the drop in the measured response relative to a control, in per cent. Regarding `COc1cccc(-c2nc3n(n2)C(c2cccs2)C(C(=O)Nc2cccnc2)=C(C)N3)c1` (stereo not given), the viability was 78% in experiment [1]; 78% (inactive) in [3]; 83.2% (inactive) in experiment [4]; 101% (inactive) in experiment [5]; 107% in [6] (setting [16]); 101% in experiment [6] (setting [17]). The viability in experiment [12] is 87.2% (inactive); in [13], 93% (inactive). The Her2 level in experiment [2] was 79% (inactive). In experiment [6] (H69AR cells + 2 uM doxorubicin), the differential viability (reversal) is -5.46% (inactive). For the same compound, the inhibition in [7] was -2.93% (inactive); in [8] it was -0.67% (inactive); in experiment [14], -0.145% (inactive). The figures for the growth inhibition in experiment [9] and in experiment [10] were -13.1% (inactive) and -6.04% (inactive), respectively. In addition, in experiment [11], the viability increase is -2.26% (inactive). Also, the RAM network inhibition in experiment [15] is 5.84% (inactive).

Turning to `COc1ccc(N(CC(=O)Nc2ccc3c(c2)OCO3)S(=O)(=O)c2c(C)nn(C)c2C)cc1`, the viability is 90.5% in [1]; 90.5% (inactive) in experiment [3]; 118% (inactive) in experiment [4]; 99% (inactive) in experiment [5]; 85.1% in experiment [6] (setting [16]); 99% in [6] (setting [17]). Besides, the viability is 93.3% (inactive) in experiment [12] and 90.5% (inactive) in experiment [13]. In addition, in experiment [2], the Her2 level is 90.5% (inactive). The differential viability (reversal) in [6] (H69AR cells + 2 uM doxorubicin) was 13.8% (inactive). The inhibition in experiment [7] is -0.38% (inactive); in [8], 1% (inactive); in experiment [14], 2.33% (inactive). Further, the results for the growth inhibition in [9] and in experiment [10] were -8.51% (inactive) and -11.5% (inactive), respectively. The viability increase in experiment [11] was -2.78% (inactive). For the same compound, the RAM network inhibition in experiment [15] is 3.88% (inactive).

On to `CCCSCCCNC(=O)Cn1cc2c(n1)CCC(C)C2` (stereo not given), for which the viability in [1] was 99.5%; in experiment [3] it was 99.5% (inactive); in [4], 101% (inactive); in [5], 98.8% (inactive); in experiment [6] (setting [16]), 91%; in [6] (setting [17]) it was 98.8%. Besides, the results for the viability in [12] and in experiment [13] were 102% (inactive) and 95.7% (inactive), respectively. The Her2 level in experiment [2] is 106% (inactive). Also, the differential viability (reversal) in experiment [6] (H69AR cells + 2 uM doxorubicin) is 7.85% (inactive). Besides, the figures for the inhibition in experiment [7], in experiment [8] and in experiment [14] were 4.49% (inactive), -0.67% (inactive) and 0.775% (inactive), respectively. The growth inhibition was 3.59% (inactive) in [9] and 1.5% (inactive) in experiment [10]. In addition, the viability increase in [11] is -0.9% (inactive). Moreover, the RAM network inhibition in [15] is 1.33% (inactive).

As to `CCOn1c(=O)c(=O)n(OCc2ccccc2)c2ccccc21`, the viability is 86.5% in experiment [1]; 86.5% (inactive) in experiment [3]; 78.5% (inactive) in [4]; 83.6% (inactive) in experiment [5]; 74.5% in experiment [6] (setting [16]); 83.6% in experiment [6] (setting [17]). The viability in [12] was 95.8% (inactive); in experiment [13], 92% (inactive). Also, the Her2 level in experiment [2] is 88% (inactive). In addition, in [6] (H69AR cells + 2 uM doxorubicin), the differential viability (reversal) is 9.08% (inactive). The figures for the inhibition in [7], in experiment [8] and in experiment [14] were -2.05% (inactive), -6.33% (inactive) and 2.35% (inactive), respectively. For the same compound, the growth inhibition in experiment [9] is -14% (inactive); in experiment [10] it was -6.63% (inactive). Besides, the viability increase in experiment [11] was -3.35% (inactive). Besides, the RAM network inhibition in [15] is 3.12% (inactive).

With `COc1cccc(-c2nc(CS(=O)(=O)CC(=O)N3CCc4ccccc4C3)c(C)o2)c1`, the viability in [1] was 93.5%; in experiment [3], 93.5% (inactive); in [4] it was 93.3% (inactive); in experiment [5] it was 89.1% (inactive); in [6] (setting [16]) it was 83.1%; in experiment [6] (setting [17]) it was 89.1%. The viability in experiment [12] is 75.5% (inactive); in [13], 73.7% (inactive). Moreover, in [2], the Her2 level was 86.5% (inactive). Also, the differential viability (reversal) in [6] (H69AR cells + 2 uM doxorubicin) was 6% (inactive). Besides, the inhibition in experiment [7] is -0.67% (inactive); in experiment [8], 0.98% (inactive); in [14], 1.68% (inactive). Besides, the growth inhibition was 2.52% (inactive) in experiment [9] and 8.9% (inactive) in [10]. The viability increase in [11] was -2.85% (inactive). Also, the RAM network inhibition in experiment [15] was 6.29% (inactive).
